ELG1 repair inh: inhibitors of ELG1-dependent DNA repair in HEK293T cells | Potency, µM (highest dose often 46.1 µM), inactives show at the highest dose activity change, negative = inhibition, actives largely listed as inhibitors | HEK293T ELG1-luciferase reporter, luminescence, 16 h; DNA damage induced by 5-fluorouridine | 2.3% of 330,000 active; further: potency means the concentration at half of the fitted maximal effect; on the % scale 0 is the no-effect control and ±100 the full control effect; nearly all actives have a fitted effect of over 55% in size
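In this reporter screen, reduction of luminescence relative to DMSO vehicle indicated activity. Compounds and 5-fluorouridine were added together to 2,000 cells per well, incubated for 16 hr at 37 °C, then developed with ONE-Glo.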
TRPV1 PAM: human TRPV1 potentiation; Q8NER1; TRPV1-expressing cells, Fluo-8 calcium influx, capsaicin EC20 potentiation; potentiation, % at 8.33 µM; 0.02% of 320,000 active; AID 540277; in the data active means potentiation above about 80%; inconclusive means between about 30% and that limit; further: 0% is about no effect
Target sequence (Q8NER1 whole entry, looked up): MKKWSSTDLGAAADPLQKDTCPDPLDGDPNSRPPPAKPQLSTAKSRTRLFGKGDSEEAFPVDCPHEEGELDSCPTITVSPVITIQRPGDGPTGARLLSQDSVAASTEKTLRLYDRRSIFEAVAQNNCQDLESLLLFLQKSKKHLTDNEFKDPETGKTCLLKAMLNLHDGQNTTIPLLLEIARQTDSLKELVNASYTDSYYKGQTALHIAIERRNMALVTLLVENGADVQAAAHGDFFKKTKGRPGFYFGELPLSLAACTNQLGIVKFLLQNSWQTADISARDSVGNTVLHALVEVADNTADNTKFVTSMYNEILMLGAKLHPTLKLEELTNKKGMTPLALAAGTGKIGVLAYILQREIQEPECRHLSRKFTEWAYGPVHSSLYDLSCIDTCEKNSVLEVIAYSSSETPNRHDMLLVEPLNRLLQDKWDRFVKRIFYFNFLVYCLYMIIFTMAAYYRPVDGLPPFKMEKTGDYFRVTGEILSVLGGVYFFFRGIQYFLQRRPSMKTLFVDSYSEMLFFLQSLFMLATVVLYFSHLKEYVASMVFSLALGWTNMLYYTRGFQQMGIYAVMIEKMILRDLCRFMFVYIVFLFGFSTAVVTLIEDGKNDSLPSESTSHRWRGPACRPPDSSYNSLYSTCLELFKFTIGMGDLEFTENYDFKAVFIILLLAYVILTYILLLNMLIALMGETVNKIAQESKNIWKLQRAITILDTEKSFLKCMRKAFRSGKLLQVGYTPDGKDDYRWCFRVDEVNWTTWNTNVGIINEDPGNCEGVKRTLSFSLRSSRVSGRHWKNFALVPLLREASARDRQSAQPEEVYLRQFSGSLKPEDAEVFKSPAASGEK
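Fluo-8 calcium influx in TRPV1-expressing cells, kinetic read (ex 480/em 520 nm). Compound added and read 3 min for agonist activity, followed by capsaicin at EC20 final and 2 min further read for enhancement.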
Giardia kill: Giardia lamblia killing; AID 540267; activity change, % at 7.66 µM, hits read low; Giardia lamblia trophozoite viability; 0.15% of 340,000 active; in the data active means activity change below about -80%; inconclusive means between about -30% and that limit;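 further: parasites exposed to compound for two days anaerobically before the ATP read; on the % scale 0 is the no-effect control and ±100 the full control effect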
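Compounds were tested on trophozoites seeded at 100 cells/well and held 48 hrs at 37 deg C anaerobically. An ATP-based luminescent kit measured the remaining live cells.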
FUS yeast rescue: FUS proteinopathy suppression in yeast; Potency, µM (series often up to 76.6 µM), actives largely listed as activators; AID 1347120; 0.24% of 390,000 active; S. cerevisiae FUS-expressing, growth rescue, OD600, 24 h;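 further: potency means the concentration at half of the fitted maximal effect; plate controls were DMSO vehicle for no effect and reference control for full effect; nearly all actives have a fitted effect of over 55% in size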
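Restored growth of FUS-toxic S. cerevisiae, read as 600 nm absorbance after 24 h at 30C in galactose medium (starting OD 0.005). Controls CP55940 and DMSO.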
TRPV1 ag: human TRPV1 agonism; 0.19% of 320,000 active; activation, % at 8.33 µM; AID 540275; TRPV1-expressing cells, Fluo-8 calcium influx, agonist mode; Q8NER1; in the data active means activation above about 80%; inconclusive means between about 30% and that limit; further: 0% is about no effect
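Fluo-8 calcium influx in TRPV1-expressing cells, kinetic read (ex 480/em 520 nm). Compound added and read 3 min for agonist activity, followed by capsaicin at EC20 final and 2 min further read for enhancement.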
Active calls of the source: *; i = inactive; ? = inconclusive; nt = not tested or not shown. Shown are actives, neighbours in structure and some others; about 2.3% of the full set was active somewhere. Unless noted, the call rests on the fitted dose curve; in most records, active means well fitted curve in the direction sought with a large enough effect; inconclusive means small, poorly fitted or top-dose-only effect, or another doubt; inactive means no such curve, though single readings can be large; an effect the other way counts as inactive or inconclusive.

SMILES	ELG1 repair inh	TRPV1 PAM	Giardia kill	FUS yeast rescue	TRPV1 ag
C=CCn1cc(C(=O)OC)c(=O)c2cc(S(=O)(=O)N3CCCCCC3)ccc21	-10%	6	-13	i	-2
CCCc1nc2ccccc2c(C(=O)OC(C)C(=O)NCc2ccc3c(c2)OCO3)c1CC (configuration not stated)	21µM*	3	-2	i	4
CCSc1ncc(Cl)c(C(=O)Nc2ccc(S(=O)(=O)N3CCCCC3)cc2)n1	nt	nt	nt	i	nt
CCOc1ccc(S(=O)(=O)/N=C(/c2ccccc2)N(C)C)cc1	1%	1	-9	i	-2
COc1ccc(CNc2nc(N)nc3nc[nH]c23)cc1	nt	nt	-1	nt	nt
O=C(OCc1ccccc1)N1CCOCCOCCN(C(=O)OCc2ccccc2)CCOCCOCC1	10µM*	2	-4	?	2
CCOC(=O)N1CCN(CC(=O)Nc2nc3ccc(OC)cc3s2)CC1	15µM*	-22	-6	i	9
COc1ccccc1NC(=O)C(C)Sc1nnc2ccc3ccccc3n12 (configuration not stated)	nt	nt	nt	i	nt
CCN(CC)c1ccc(/C=N/NC(=O)Cc2nnc(NC(=O)Nc3ccccc3)s2)cc1	23%	-2	5	18µM*	-3
COc1ccc(-n2nc(C(=O)NCC(=O)NCCC3=CCCCC3)c3ccccc3c2=O)cc1	16µM*	?	10	i	3
CN(c1ccc(C(=O)NCCSCc2c(F)cccc2Cl)cc1)S(C)(=O)=O	13µM*	-44	-23	i	-1
Cc1cccc(-c2nnc3n(CCc4ccccc4)c(=O)c4ccccc4n23)c1	nt	nt	nt	i	nt
CCC(=O)N1CCN(c2ccc(NC(=O)COc3ccccc3Cl)cc2)CC1	18µM*	4	-1	i	3
O=C(N/N=C/c1ccc([N+](=O)[O-])o1)c1ccc(NS(=O)(=O)c2cccs2)cc1	21µM*	13	-24	i	4
CCC(Sc1nc2cc(OC)c(OC)cc2c(=O)n1CCc1ccc(OC)c(OC)c1)C(=O)NCCOC (configuration not stated)	18µM*	10	6	i	-6
COc1ccc(CC(=O)NCc2ccc3c(c2)CCN3C(=O)c2ccccc2)cc1OC	nt	nt	nt	i	nt
CCOc1ccccc1NC(=O)c1ccc2c(c1)CCN2S(C)(=O)=O	nt	nt	nt	i	nt
CCCC(=O)NC(c1ccccc1OC)c1ccc2cccnc2c1O (configuration not stated)	4.1µM*	4	-4	?	0
Cc1ccccc1OCCCn1c(-c2ccc(Cl)cc2)nc2ccccc2c1=O	nt	nt	nt	i	nt
Cc1ccc(N2CCN(c3nc4ccc(C(=O)c5ccccc5)cc4n4cnnc34)CC2)c(C)c1	nt	nt	nt	i	nt
COC(=O)C1(C(=O)OC)C[C@H](/C=C/c2ccccc2)N(Cc2ccccc2OC)[C@@H]1c1ccc(F)cc1	nt	nt	nt	i	nt
COc1ccccc1NC(=S)N(Cc1ccco1)Cc1cc2cc(C)ccc2[nH]c1=O	16µM*	-8	0	i	10
Cc1ccn2c(=O)cc(COc3ccc(NC(=O)COc4ccc(Cl)cc4)cc3)nc2c1	nt	nt	nt	i	nt
CCCCNC(=O)CSc1nc2n[nH]c(C)c2c(=N)n1-c1ccccc1CC	nt	nt	nt	i	nt
Cc1cc(C)c2nc(-c3ccccn3)cc(C(=O)NCc3cc(C)n(C)n3)c2c1	14%	-16	-6	i	87*
SMILES	ELG1 repair inh	TRPV1 PAM	Giardia kill	FUS yeast rescue	TRPV1 ag
COc1cccc(CNC(=O)c2cc3c(c(-c4cccc(-c5cccc(C#N)c5)c4)n2)[C@H](CCO)N(S(=O)C(C)(C)C)C3)c1 (some centres not stated)	nt	nt	nt	22µM*	nt
O=C(Cc1csc(N2CCOCC2)n1)N/N=C/c1ccc(O)c(O)c1O	13µM*	0	-8	i	1
Cc1onc(-c2ccccc2Cl)c1C(=O)N1CCN(c2nc3ccccc3s2)CC1	13µM*	4	4	i	-1
C=CCn1c(=O)c2ccccc2n2c(SCC(=O)Nc3sc(C)c(CC)c3C(=O)OCC)nnc12	?	3	9	i	0
CCc1nn(CC(=O)N(CC)Cc2ccccc2)c(=O)c2cc3occc3n12	nt	nt	nt	i	nt
COc1ccc(COc2cc(-c3cccc(OC)c3)nc3ccc(NC(=O)c4ccccc4)cc23)cc1	6.5µM*	2	1	i	3
CCCNc1nc(Nc2ccc(C)c(Cl)c2)c2cnn(C)c2n1	15µM*	-8	-24	i	?
CCCCOC(=O)CCc1nc2ccccc2[nH]c1=O	29µM*	1	0	i	-1
O=C(OCc1cn([C@@H]2CN(Cc3cccs3)[C@@H](c3ccccc3)C[C@H]2O)nn1)c1ccccc1	nt	nt	nt	i	nt
COc1cc(C(=O)Nc2ccc(Cl)c(C(F)(F)F)c2)cc(OC)c1OC	5.2µM*	16	-4	i	1
Cc1cc(C)c(C#N)c(N2CCN(Cc3ccc4c(c3)OCO4)CC2)n1	?	-11	-1	i	15
CCOC(=O)[C@H]1[C@H]2COc3ccc(C)cc3[C@@H]2N2C(=O)c3ccccc3NC(=O)[C@@]12C	6%	7	7	i	90*
CCc1nc(Cl)c(C#N)c2c1CCCC2	13µM*	1	21	i	2
CCN1CCN(c2nc3c(S(=O)(=O)c4ccc(Br)cc4)nnn3c3ccsc23)CC1	nt	nt	nt	i	nt
COc1ccc(NC(=O)Cn2c(=O)c3cc(Cl)ccc3n3nncc23)cc1	nt	nt	nt	i	nt
O=C(CCC1CCCCC1)NNC(=O)NC12CC3CC(CC(C3)C1)C2	-1%	-2	-2	25µM*	2
CCCC/C=C1/[C@@H](CC)N(Cc2ccc(OC)cc2OC)C2=N[C@@H](c3ccccc3)CC(=O)N21	nt	nt	nt	i	nt
Cc1c(C(=O)N2CCCCC2C)sc2ncnc(N3CCc4ccccc4C3)c12 (configuration not stated)	21µM*	-18	2	i	?
COC(=O)[C@]12C[C@H](CC(=O)N3CCCC3)C(=O)N(Cc3ccco3)C1=C[C@H](C1CCCC1)O[C@@H]2C	nt	nt	nt	i	nt
Cc1cc(C(=O)OCCN2C(=O)c3ccccc3C2=O)c2ccccc2n1	?	-13	5	16µM*	25
CCC(C)(C)n1nnnc1C(c1cc2cc(C)cc(C)c2[nH]c1=O)N1CCCC1 (configuration not stated)	15µM*	4	3	25µM*	3
CCCc1cnc2c(c1SCC(=O)N1CCC(C)CC1)c(=O)n(C)c(=O)n2C	nt	nt	nt	i	nt
